For 39 compounds, cell count results are on record in PubChem BioAssay.

Square brackets hold non-standard residues; d marks the D form. Peptide text beside a SMILES is read from it. * marks the point of attachment. Phe(ol) = N[C@H](CO)Cc1ccccc1; Nle = CCCC[C@H](N)C(=O)O; Cbz = O=C(OCc1ccccc1)*; Boc = CC(C)(C)OC(=O)*; Aib = CC(C)(N)C(=O)O

This test is described as follows: viability loss with induced miR-34 in A549 – imaging, A549 dox-inducible miR-34, nuclei and caspase counts, primary screen (AID 1347080). Further: test concentration not given here. The note with it: A549 miR-34 inducible, Hoechst nuclei count, 48 h; measured here: total cells with miR-34 induction; stronger effect = lower value.
For the compound `CCCCCCCC/C=C\CCCCCCCC(=O)OC[C@H](CO)OC(=O)CCCCCCC/C=C\CCCCCCCC`, the cell count was 5310.

With `NC(=NCc1ccc(Cl)cc1Cl)NC(=O)c1nc(Cl)c(N)nc1N`, the cell count was 1450.

With `CN([C@@H](Cc1ccc(OS(=O)(=O)c2cccc3cnccc23)cc1)C(=O)N1CCN(c2ccccc2)CC1)S(=O)(=O)c1cccc2cnccc12`, the cell count came to 5440.

`CCCC[C@@H](C=O)NC(=O)[C@H](CC(C)C)NC(=O)[C@H](CC(C)C)NC(C)=O` (Ac-Leu-Leu-[Nle]-aldehyde) returned a cell count of 1540.

Take `CCC(C)[C@H](NS(=O)(=O)c1cccc2ccccc12)C(=O)N[C@H](C=O)Cc1c[nH]c2ccccc12` (some centres undefined): the cell count turned out to be 2990.

For `CC(C)[C@@H]1NC(=O)[C@H](Cc2ccccc2)NC(=O)[C@@H](CC(=O)O)NC(=O)CNC(=O)[C@H](CCCN=C(N)N)NC1=O`, the cell count worked out at 1320.

For `CSCC[C@H](NC(=O)[C@H](Cc1ccccc1)NC[C@@H](NC[C@@H](N)CS)C(C)C)C(=O)O`, the cell count was determined as 6180.

`CCCCCCCCCC(=O)OC[C@H](CO)OC(=O)CCCCCCCCC` returned a cell count of 5260.

Consider `CCC(C)[C@@H](CO[C@@H](Cc1ccccc1)C(=O)N[C@@H](CCS(C)(=O)=O)C(=O)OC(C)C)NC[C@@H](N)CS` (some centres undefined), for which the cell count turned out to be 3500.

As to `CCCCC[C@@H](O)/C=C/[C@H]1[C@H](C/C=C\CCCC(=O)O)C(=O)C[C@@H]1O`, the cell count stood at 4850.

`CCCCC[C@@H](O)/C=C/[C@H]1[C@H](C/C=C\CCCC(=O)O)[C@H](O)C[C@@H]1O` gave a cell count of 6980.

The compound `CC1(C)Oc2ccc(C#N)cc2[C@@H](OC2=CC(=O)CC2)[C@@H]1O` gave a cell count of 5940.

Consider `CC[C@H]1[C@@H]2C=C[C@@H]3[C@H]4C/C=C\C(=O)NCCC[C@@H]5NC(=O)C(=C5O)C(=O)CC[C@@H]4C[C@@H]3[C@H]2C[C@H]1C`, for which the cell count turned out to be 636.

Compound `CCCCC/C=C\C\C=C/C=C/C=C/[C@@H](SC[C@H](N)C(=O)NCC(=O)O)[C@@H](O)CCCC(=O)O` came in with a cell count of 5990.

In turn, `CCCC[C@@H](C)/C=C(C)/C=C(\C)C(=O)NC1=C[C@@](O)(/C=C/C=C/C=C/C(=O)NC2=C(O)CCC2=O)[C@@H]2O[C@@H]2C1=O` had a cell count of 1310.

For the compound `C=C[C@@]1(C)CC(=O)[C@]2(O)[C@@]3(C)[C@H](O)CCC(C)(C)[C@@H]3[C@H](O)[C@H](OC(C)=O)[C@@]2(C)O1`, the cell count was found to be 5250.

Compound `CCCCCCCCCCCCCCCCOC[C@H](CO)OC(C)=O` showed a cell count of 5130.

As to `CC(C)[C@H](NC(=O)CNC(=O)OC(C)(C)C)C(=O)N[C@H](C=O)C(C)C` (Boc-Gly-Val-Val-aldehyde), the cell count was determined as 5740.

Take `c1ccc(CN(CCN(Cc2ccccn2)Cc2ccccn2)Cc2ccccn2)nc1`: the cell count came out at 418.

Take `C=CC1CN2CCC1C[C@@H]2[C@H](O)c1ccnc2ccc(OC)cc12` (some centres undefined): the cell count was 4890.

The compound `CCCCCCCCCCCCCCCCCCc1ccc(C(=O)/C=C/C(=O)O)cc1` had a cell count of 5110.

As to `CCCCC[C@H](O)CC(=O)CCc1ccc(O)c(OC)c1`, the cell count was found to be 5360.

In turn, `Nc1ncnc2c1nc(Br)n2C1O[C@H]2COP(=O)(O)O[C@@H]2[C@@H]1O` (some centres undefined) returned a cell count of 4570.

For the compound `N#C/C(=C/c1ccc(O)c(O)c1)C(=O)OC/C=C/c1ccccc1`, the cell count was determined as 4460.

For `CCCCC/C=C\C\C=C/C=C/C=C/[C@@H](SC[C@H](N)C(=O)O)[C@@H](O)CCCC(=O)O`, the cell count was determined as 6150.

`CC(=O)N[C@@H](CC(C)C)C(=O)N[C@@H](CC(C)C)C(=O)N[C@H](C=O)CCCN=C(N)N` came in with a cell count of 5980.

Regarding `O=C[C@@H]1CCCN1C(=O)[C@@H]1CCCN1C(=O)OCc1ccccc1` (Cbz-Pro-Pro-aldehyde), the cell count was determined as 5160.

Compound `CC(=O)OCOC(c1cc([N+](=O)[O-])ccc1Oc1ccc(Br)cc1)P(=O)(OCOC(C)=O)OCOC(C)=O` (centres undefined) came in with a cell count of 3110.

`C[C@H]([C@H](C)N1CC(=O)NC(=O)C1)N1CC(=O)NC(=O)C1` came in with a cell count of 1940.

Take `CCCCC/C=C\C/C=C\CCCCCCCC(=O)O[C@@H](CO)COC(=O)CCCCCCCCCCCCCCCCC`: the cell count came out at 6430.

`CC12C=CC(=O)C=C1CCC1C2=CCC2(C)C1CC[C@@H]2C(=O)CN1CCN(c2cc(N3CCCC3)nc(N3CCCC3)n2)CC1` (some centres undefined) displayed a cell count of 4330.

In turn, `CCCCCCCCCCCCCCCCOC[C@H](CO)OC` returned a cell count of 4770.

Take `COC(=O)/C=C/c1ccc(C(=O)NCC(=O)N[C@@H](CCC(=O)OC)C(=O)N[C@@H](CC(C)C)C(N)=O)cc1`: the cell count is 5510.

In the case of `NC1=NC2C(N=C(Br)N2C2O[C@H]3COP(=O)(O)O[C@@H]3[C@@H]2O)C(=O)N1` (some centres undefined), the cell count was 6370.

`Nc1cc(N2CCCCC2)nc(N)[n+]1OS(=O)(=O)[O-]` yielded a cell count of 5860.

For `Clc1ccc2ncnc(NCc3ccc4c(c3)OCO4)c2c1`, the cell count turned out to be 3640.

Compound `COC(=O)CNC(=O)C(=O)OC` had a cell count of 6040.

With `CC(=O)NC(C)(C)C(=O)N1CCC[C@H]1C(=O)NC(C)(C)C(=O)N[C@@H](C)C(=O)NC(C)(C)C(=O)N[C@@H](C)C(=O)N[C@@H](CCC(N)=O)C(=O)NC(C)(C)C(=O)N[C@H](C(=O)NC(C)(C)C(=O)NCC(=O)N[C@@H](CC(C)C)C(=O)NC(C)(C)C(=O)N1CCC[C@H]1C(=O)N[C@H](C(=O)NC(C)(C)C(=O)NC(C)(C)C(=O)N[C@@H](CCC(=O)O)C(=O)N[C@@H](CCC(N)=O)C(=O)N[C@H](CO)Cc1ccccc1)C(C)C)C(C)C` (Ac-[Aib]P[Aib]A[Aib]AQ[Aib]V[Aib]GL[Aib]PV[Aib][Aib]EQ[Phe(ol)]), the cell count is 1460.

In the case of `CC(C)C[C@@H](/C=C/S(C)(=O)=O)NC(=O)[C@H](CC(C)C)NC(=O)[C@H](CC(C)C)NC(=O)OCc1ccccc1`, the cell count was 585.
